Screening data as filed in PubChem.
In the library only some 2.6% were active in any assay of this set; here they are far more common.
TAG inh: inhibitors of triacylglycerol accumulation, primary screen, cell-based, uHTS, fluorescence, H9c2 | H9c2 cells, Nile Red lipid (TAG) fluorescence; cells loaded with 200 µM oleic acid | inhibition, % at 12.5 µM | hit rate 0.66% among 230,000 | AID 651582, 2012;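 active = pattern-corrected inhibition of lipid staining of at least 50% with the nuclear-stain viability signal not falling by more than 50%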
Cardio protect: cardioprotection against H2O2-induced cell death, primary screen, uHTS, H9c2 cells, ATPLite luminescence; H9c2 cardiomyocytes, H2O2 injury protection, 2 h; protection from H2O2 cell death, % at 20 µM; hit rate 0.63% among 360,000; AID 588492, 2011;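 active = compounds giving at least 50% protection of heart cells from peroxide-induced death in the single-dose screen, raw or plate-pattern-corrected value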
Jurkat NFkB inh: inhibitors of induced NF-kB luciferase reporter, primary screen, TCR NF-kB activation inhibitor project, cell-based, luminescence, uHTS; Jurkat, PMA/ionomycin-induced NF-kB luciferase reporter; hit rate 0.53% among 330,000; inhibition, % at 4 µM; in the data active = inhibition above about 50%
697 NFkB inh: inhibitors of PMA/ionomycin-induced NF-kB reporter, 697 cells, primary screen, B-cell NF-kB inhibitor project, cell-based, luminescence, uHTS; 697 B-cell NF-kB luciferase reporter, 16 h; inhibition, % at 4 µM; hit rate 0.33% among 330,000; AID 435022, 2010; in the data active = inhibition above about 35%
Gli-Sufu antag: Gli-Sufu pathway antagonists, primary screen, luciferase luminescence, Sufu-KO-LIGHT cells, uHTS; Sufu-KO-LIGHT fibroblasts, Gli luciferase reporter luminescence; inhibition, % at 5 µM; hit rate 0.74% among 340,000;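 active = inhibition above about 55%, limit read from the data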
NR2F2 inh: NR2F2 transcriptional activity inhibitors, primary screen, cell-based, luciferase reporter, HEK293T, luminescence | COUP transcription factor 2 (Homo sapiens), P24468 | HEK293T NGFI-A luciferase reporter | inhibition, % at 8.6 µM | hit rate 0.7% among 370,000 | AID 686940, 2013;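 active = inhibition above a per-plate cutoff, mean inhibition of test wells between control levels plus 3 SD, cut at about 38% in these data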;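 also: cells cotransfected with COUP-TFII expression vector driving the NGFI-A reporter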
Target sequence (P24468 whole entry, looked up): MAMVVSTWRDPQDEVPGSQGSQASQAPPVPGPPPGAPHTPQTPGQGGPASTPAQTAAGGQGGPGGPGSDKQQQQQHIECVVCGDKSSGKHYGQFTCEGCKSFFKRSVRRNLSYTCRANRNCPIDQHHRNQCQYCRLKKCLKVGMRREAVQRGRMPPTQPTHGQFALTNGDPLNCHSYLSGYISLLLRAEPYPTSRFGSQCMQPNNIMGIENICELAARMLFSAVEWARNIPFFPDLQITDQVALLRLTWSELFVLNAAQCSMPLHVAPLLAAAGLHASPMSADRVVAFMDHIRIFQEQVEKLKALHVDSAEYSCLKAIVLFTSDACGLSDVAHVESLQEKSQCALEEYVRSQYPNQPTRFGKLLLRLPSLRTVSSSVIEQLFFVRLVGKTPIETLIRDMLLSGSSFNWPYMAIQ
Gli antag conf: Gli-SUFU pathway antagonists, confirmation, single concentration, luciferase luminescence, Sufu-KO-LIGHT cells; shares compounds with Gli-Sufu antag; Gli luciferase reporter; inhibition, % at 5 µM; hit rate 40% among 2,500; AID 602428, 2012;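 active = mean inhibition at 5 µM reaching about 45%, limit read from the data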
SufuKO cytotox: cytotoxicity in Sufu-KO-LIGHT cells, confirmation, cytotoxicity control for Gli-SUFU antagonist project, cell-based, ATP luminescence, single concentration; shares compounds with Gli-Sufu antag; cytotoxicity, % at 5 µM; hit rate 32% among 2,500;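 active = mean cytotoxicity at 5 µM above about 25%, limit read from the data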;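 also: cells exposed to compound overnight for roughly 16 to 18 hours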
Wnt3a counter: Wnt3a reporter signal inhibition, confirmation, counter-screen for Gli-SUFU antagonist project, Wnt-LIGHT cells, luminescence, single concentration. Wnt3a-driven luciferase reporter. hit rate 20% among 2,500. shares compounds with Gli-Sufu antag. inhibition, % at 6.25 µM;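 active = mean inhibition above about 25%, limit read from the data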
Hits are given with their value; – = inactive; · = no result given.

SMILES	TAG inh	Cardio protect	Jurkat NFkB inh	697 NFkB inh	Gli-Sufu antag	NR2F2 inh	Gli antag conf	SufuKO cytotox	Wnt3a counter
CC(=O)NCc1ccc(OCCCN2CCC(C(O)(c3ccccc3)c3ccccc3)CC2)cc1	·	·	·	·	·	–	·	·	·
Cc1sc2nc[nH]c(=O)c2c1-c1ccc(F)cc1	–	–	–	–	–	–	·	·	·
CCc1ccc2oc(-c3cc(N)ccc3O)nc2c1	–	–	–	–	–	–	·	·	·
Cc1cc(C)n(-c2nnc(C)n2/N=C/c2ccco2)n1	·	–	–	–	–	–	–	–	–
Cc1ccccc1N1C(=O)c2cccc([N+](=O)[O-])c2C1=O	–	–	·	·	65	–	–	–	–
COc1cc2c(=O)[nH]c3cc([N+](=O)[O-])ccc3c2cc1[N+](=O)[O-]	–	–	·	·	·	–	·	·	·
CN(CC(=O)Nc1ccccc1Cl)C(=O)CN1C(=O)C2CCCCC2C1=O (stereo not drawn)	–	–	–	–	–	–	·	·	·
Cc1cc(C)nc(N2CCC(C(=O)N(C)CCc3ccccc3)CC2)n1	·	·	·	·	·	–	·	·	·
O=C(N/N=C/c1cc2ccccc2nc1Cl)[C@H]1C[C@@H]1c1ccccc1	–	–	–	–	73.4	–	–	–	–
CCCC(=O)Nc1c2c(nn1-c1ccc(OC)cc1)CS(=O)C2 (stereo not drawn)	–	–	–	–	–	–	–	–	–
CCOc1ccc(CCNC(=O)c2ccc(Oc3ccccc3)cc2)cc1OCC	·	·	·	·	·	–	·	·	·
S=C(Nc1ccc2nc(-c3ccccn3)c(-c3ccccn3)nc2c1)N1CCCCC1	–	–	–	–	–	·	–	–	–
c1ccc2c(c1)oc1c(NCCN3CCOCC3)ncnc12	·	–	–	–	–	–	·	·	·
COc1ccc(CCNC(=S)NC(=O)c2ccccc2)cc1OC	·	–	–	–	–	–	·	·	·
Cc1cccc(-n2ncc3c2CCCC3NC(=O)C2=CC(=O)CC(C)(C)O2)c1C (stereo not drawn)	–	–	–	–	58	–	–	31	–
CN(C)c1ncnc2c1ccn2C1OC(CO)C(O)C1O (stereo not drawn)	–	–	·	·	62	–	68	48	40
CS(=O)(=O)N(CC(=O)NC1CCCCCC1)Cc1ccc(Cl)cc1	·	–	–	–	59.3	–	–	–	–
O=C(O)c1ccc(-c2ccc(O)c(F)c2)cc1	–	–	–	–	–	–	–	–	–
C[C@@H](CO)NC(=O)c1ccc2c3n(nc2c1)-c1ccccc1CO3	–	–	–	–	–	–	·	·	·
COC(=O)c1ccc(C(=O)OC)c(NC(=O)CSc2nnc(-c3ccccc3Cl)o2)c1	–	–	–	–	98	–	–	–	–
COc1ccc(CCNC(=O)C2CCCN(S(=O)(=O)N3CCCCCC3)C2)cc1OC (stereo not drawn)	·	–	–	–	–	–	–	–	–
O=[N+]([O-])c1ccc(N/N=C/c2sc(N3CCOCC3)nc2-c2ccccc2)c(S(=O)(=O)Nc2ccc(Cl)cc2)c1	·	–	·	·	90	–	90	–	72
COc1ccc(-n2c(C)cc(C(=O)CN3C(=O)c4ccccc4C3=O)c2C)cc1	·	–	–	–	96	–	–	–	–
CN(CCCOC(=O)c1cc2ccccc2o1)C1CN(Cc2cn(Cc3ccccc3Cl)nn2)S(=O)(=O)C1 (stereo not drawn)	·	·	·	·	·	–	·	·	·
